CYP2C19 act: human CYP2C19 activators, primary screen, biochemical, luminescence | activation factor at 5 µM | Cytochrome P450 2C19 (Homo sapiens), P33261 | AID 1025, 2008 | recombinant CYP2C19, luciferin-H EGE luminescence; hits give high values; 0 = fully inhibited enzyme, 1 = untreated enzyme | 96,000 tested, under 10 active;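 active = activation factor of at least 2 at 5 µM in the primary screen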;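 note: 0 = wells with 2.5 mM tranylcypromine and 1 = vehicle-only wells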
Target sequence (P33261 whole entry, looked up): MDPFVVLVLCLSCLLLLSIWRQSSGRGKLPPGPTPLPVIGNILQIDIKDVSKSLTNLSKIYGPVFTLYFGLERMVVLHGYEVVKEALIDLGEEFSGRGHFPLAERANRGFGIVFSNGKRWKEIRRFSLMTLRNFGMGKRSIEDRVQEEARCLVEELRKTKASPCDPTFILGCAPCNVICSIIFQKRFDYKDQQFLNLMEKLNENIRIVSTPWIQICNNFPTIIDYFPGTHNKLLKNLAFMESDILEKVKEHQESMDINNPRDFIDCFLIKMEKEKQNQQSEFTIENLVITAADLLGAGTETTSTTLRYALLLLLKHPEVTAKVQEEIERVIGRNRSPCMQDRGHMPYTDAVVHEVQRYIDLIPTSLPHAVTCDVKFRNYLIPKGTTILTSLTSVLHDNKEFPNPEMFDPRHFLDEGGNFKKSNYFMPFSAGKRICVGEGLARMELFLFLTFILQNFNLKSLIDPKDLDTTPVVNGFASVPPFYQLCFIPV
CYP2C19 inhib: blockers of cytochrome P450 2C19 activity – biochemical, luminescence, ADME assay, primary screen; 96,000 tested, 21% active; inhibition, % at 5 µM; CYP2C19 Supersomes, luciferin-H EGE luminescence, 30 min; P33261; AID 778, 2007;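 active = CYP2C19 inhibition above a set limit at 5 µM in the primary screen, cut at about 50% in these data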;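 note: plate controls were negative control wells for no effect and 2.5 mM tranylcypromine positive control for full effect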
CYP2C9 inhib: blockers of cytochrome P450 2C9 activity – biochemical, luminescence, ADME assay, primary screen; inhibition, % at 5 µM; AID 777, 2007; CYP2C9 Supersomes, luciferin-H conversion; P11712; 96,000 tested, 20% active;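 active = blocking of liver enzyme CYP2C9 beyond about 50% at 5 µM, limit read from the data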
PLAP activator: PLAP enzyme activators, biochemical, luminescence, HTS. AID 696, 2007. activation fold at 20 µM. purified PLAP enzyme, luminescent substrate read-out; hits give high values. 96,000 tested, 1.2% active. Alkaline phosphatase, placental type (Homo sapiens), P05187; in the data active = activation fold above about 2
CYP2C9 activ: human CYP2C9 activators, primary screen, biochemical, luminescence | Cytochrome P450 2C9 (Homo sapiens), P11712 | recombinant CYP2C9, luciferin-H conversion; hits give high values; factor 1 = untreated enzyme, 0 = blocked | activation factor at 5 µM | 96,000 tested, 1.4% active | AID 1024, 2008;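 active = activation factor of 2 or more for CYP2C9 at a 5 µM dose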;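 note: 0 = sulfaphenazole-blocked wells and 1 = vehicle-only wells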
Numbers without * were called inactive. This is a sample that favours compounds with a hit; in the whole collection about 31% have one here.

SMILES	CYP2C19 act	CYP2C19 inhib	CYP2C9 inhib	PLAP activator	CYP2C9 activ
CN(C)S(=O)(=O)c1ccc(S(=O)(=O)N(CC(=O)Nc2ccccc2)Cc2ccco2)cc1	0.9	12	38	1	0.6
O=C(OCCN1CCOCC1)c1ccc2c(c1)OCCO2	1.1	-13	-22	1	1.2
Cc1ccc(NC(=O)CSc2nnc(CNC(=O)c3c(F)cccc3Cl)o2)cc1	0.6	41	73*	1	0.3
Cc1nc2ccccn2c1/C(O)=C1\C(=O)C(=O)N(CCN(C)C)C1c1cccnc1 (stereo unspecified)	1	-4	-3	1	1
Cc1ccc(NC(=S)N2CCN(C3CCCCC3)CC2)cc1	0.9	10	2	1.1	1
CCOc1cccc(CNn2cnnc2)c1OCc1ccccc1	0.4	57*	3	1	1
O=C(c1cc(-c2ccccc2O)on1)N1CCc2ccccc2C1	0.9	14	-26	1.1	1.3
CCOC(=O)C(Sc1ncn[nH]1)c1ccccc1 (stereo unspecified)	0.4	64*	26	1.7	0.7
CCc1ccc(N(C(=O)CNC(=O)c2cccs2)C(C(=O)NC(C)(C)C)c2cc(OC)c(OC)c(OC)c2)cc1 (stereo unspecified)	0.6	36	41	1.3	0.6
O=C(CSCc1ccc(Cl)cc1)N/N=C/c1ccc(Cl)cc1Cl	0.9	6	29	0.9	0.7
CCOC(=O)C1CCN(c2nc3ccccc3nc2C(C#N)C(=O)OC(C)C)CC1 (stereo unspecified)	0.1	92*	17	0.9	0.8
CN(Cc1ccccc1)c1nc(N)c([N+](=O)[O-])c(Nc2cccc(F)c2)n1	0.6	38	79*	0.9	0.2
CC(=O)c1c(C(C)=O)c(C)n(NC(=O)c2ccccc2O)c1C	1.1	-12	86*	1	0.1
O=C(CSc1nnc(-c2ccccn2)n1Cc1ccccc1)N1CCCC1	0.9	13	25	1.4	0.8
CCOC(=O)CC1C(=O)NCCN1S(=O)(=O)c1ccccc1Cl (stereo unspecified)	0.8	16	-3	1	1
CCn1c(SCC(=O)c2cccs2)nnc1-c1ccco1	0.2	76*	13	0.9	0.9
COc1ccc(OC)c(Nc2cc(C)nc3nc(C)nn23)c1	0.7	33	48	2*	0.5
Cc1ccc(CN(c2ccc(C(=O)Nc3ccc4c(c3)OCO4)cc2)S(C)(=O)=O)cc1	0.6	44	40	1.4	0.6
CCOC(=O)Cc1[nH]nc2c1C(c1ccoc1)C(C#N)=C(N)O2 (stereo unspecified)	0.2	77*	38	1.2	0.6
COc1ccc2nc(NC(=O)C(NS(=O)(=O)c3cccc4nsnc34)C(C)C)sc2c1 (stereo unspecified)	0.6	41	74*	2.1*	0.3
CCCCNc1nc(CC)c2c(c1C#N)CCCC2	0.7	26	38	1.1	0.6
CCOC(=O)c1[nH]c(C)c(C(=O)c2ccc(C)cc2)c1C	0.4	63*	35	0.8	0.7
O=C(COc1ccc(Cl)cc1Cl)NCCC1=CCCCC1	0.9	10	14	0.9	0.9
CCOC(=O)C(CSCC(=O)c1ccc(Cl)cc1Cl)NC(=O)OC(C)(C)C (stereo unspecified)	0	97*	88*	2*	0.1
Cn1c(SCC(=O)c2ccccc2F)nnc1C1CC1	0.9	11	2	1	1
SMILES	CYP2C19 act	CYP2C19 inhib	CYP2C9 inhib	PLAP activator	CYP2C9 activ
CCOC(=O)N1CCC(NC(=O)c2cc3c(-c4cccc(OC)c4)nn(C)c3s2)CC1	0.8	25	42	1	0.6
O=C(Nc1ccccc1-c1nnn(CC(=O)N2CCc3ccccc3C2)n1)C1CCC1	0.8	20	65*	0.9	0.4
CCCN1C(=O)c2ccc(C(=O)NC3CCCCC3)cc2C1=O	1	-2	11	0.9	0.9
CCOc1cc(S(=O)(=O)N(Cc2ccccc2)Cc2ccccc2)c(OCC)cc1-n1cnnn1	0.8	24	41	1	0.6
Cc1cccc(N2CCN(C(=O)c3ccc(N4CCCC4=O)cc3)CC2C)c1 (stereo unspecified)	0.4	56*	29	1	0.7
CC(=O)/C=C(\C)NCCNc1c(F)c(F)c(CO)c(F)c1F	0.2	79*	48	1.1	0.5
CC(=O)c1cc(Cc2csc(C(C)=O)c2)cs1	0.4	62*	35	0.8	0.6
COC(=O)CSc1nc2sc3c(c2c(=O)n1C1CCCCC1)CCN(C)C3	0.2	78*	52*	1.6	0.5
O=C(CCCNS(=O)(=O)c1cccs1)N1CCc2ccccc2C1	0.4	55*	-62	1.1	1.6
Cc1nc2ccccc2c2nc3ccccc3n12	0.6	40	58*	1	0.4
Cn1c(=O)cc(OCCCC(=O)NCc2ccccn2)c2ccccc21	0.9	8	1	1	1
COc1ccc(/C=C/C(=O)Nc2sc3c(c2C(=O)NCc2cccnc2)CCCC3)cc1	0.3	75*	97*	1.4	0
O=C(NCC1CCCO1)c1ccccc1 (stereo unspecified)	1.2	-18	-20	1.2	1.2
CCOC(=O)c1ccc(NC(=O)C(C)N2C(=O)c3ccccc3C2=O)cc1 (stereo unspecified)	0.9	15	12	0.9	0.9
CCC(=O)NC(=S)N1CCN(c2ccc([N+](=O)[O-])cc2Cl)CC1	0.3	68*	-4	1	1
COc1ccc(CN(C(=O)CN2C(=O)COc3ccccc32)C2CCCC2)c(OC)c1	0.6	44	44	1.5	0.6
CC1CCN(C(=S)c2ccc(O)cc2)CC1	0.5	45	-9	0.9	1.1
CCCN(CCC)C(=O)CSc1nc2ccccc2c(=O)n1C1CCCC1	0.7	31	65*	1.4	0.4
Cc1ccc(C(=O)NCCNC(=O)CN2CCOCC2)cc1	1	-1	-6	1	1.1
O=C(NCC1CCCO1)c1ccc(CS(=O)(=O)c2ccc(Cl)cc2)o1 (stereo unspecified)	0.9	14	25	0.8	0.8
COc1ccc2nc(SCC(=O)Nc3c(C)cccc3C)[nH]c2c1	0.5	52*	84*	1.4	0.2
COc1ccc2c(c1)c(=O)oc1cc(OCC(=O)NC3CCCCC3)ccc12	0.1	89*	32	0.9	0.7
CCc1cccc(C)c1NC(=O)CSc1nnc(-c2cc3cc(Br)ccc3o2)n1CC	0.9	12	56*	0.9	0.4

Screens as filed in PubChem.
